# Measured values published in PubChem BioAssay AID602365 (National Center for Advancing Translational Sciences (NCATS), 2012).
# Results filed as inconclusive are left out. Active and inactive are the calls of the source. Calls come from the whole dose curve; as a rule, active = well fitted inhibition curve with a large enough effect; inconclusive = small, poorly fitted or top-dose-only effect; inactive = flat fitted curve, though single readings scatter.
# Target: Luciferin 4-monooxygenase (Photinus pyralis) (UniProt P08659)
# Assay: FLuc inhibitory activity for the follow-up compounds in a biochemical assay with 1mM D-luciferin
# Conditions: purified FLuc, luminescence; series mostly up to 57.5 µM
# Excerpt: NCGC Assay Overview: Firefly (Photinus pyralis) luciferase is one of the most commonly used transcriptional reporters. It is considered one of the more dynamically responsive reporters - that is, responsive to changes in reporter transcription - as it requires no post-translational modifications and is enzymatically active directly after protein synthesis (Wood, 1998). With no endogenous expression in mammalian cells and without the requirement of external excitation, it offers very little background signal, thus generally providing excellent signal to background for most assays. Previous profiling work to determine the prevalence of compounds that affect FLuc enzymatic activity (PubChem AID 411) identified that ~3% of the MLSMR library (then at ~72K) inhibited FLuc. […] Of the compounds identified in this profile that inhibited FLuc, 151 compounds were selected for further analysis, in an effort to better understand their mode of inhibiting FLuc. The assay described here was to determine the activity of the compounds in a FLuc assay that contained a KM concentration of ATP and a high concentration (1mM) of D-luciferin.
# NCGC Assay Protocol Summary: Reagents: 50mM Tris acetate, pH 7.5; 10mM Mg acetate; 1mM D-luciferin (Sigma #L9504); 10uM ATP; 0.01% Tween-20; 0.05% BSA; 10nM P. pyralis luciferase (Sigma #L9506) Control compounds used were two known firefly luciferase inhibitors (3-(5-(3-chlorophenyl)-1,2,4-oxadiazol-3-yl)benzoic acid and 5-(2-fluorophenyl)-3-phenyl-1,2,4-oxadiazole), and DMSO. Three microliters containing firefly luciferase substrates in buffer (final concentrations: 50mM Tris acetate, pH 7.5, 10mM Mg acetate, 0.01% Tween-20, 0.05% BSA, 1mM D-luciferin, 10uM ATP) are dispensed into each well of a Greiner white, solid-bottom 1536-well format plate using a flying reagent dispenser (FRD). These assay plates were then treated with 23nL of compound or DMSO using a Kalypsys pin tool, which allows for delivery of a 12-point intraplate titration of each compound to the assay plate (quantitative HTS), with a final compound concentrations ranging from approximately ~60uM to 0.3nM. One microliter of firefly luciferase in […] Tris-acetate buffer was then delivered by FRD to each well for a final enzyme concentration of 10nM. Luciferase activity was then measured using a ViewLux CCD imager (PerkinElmer), with an average exposure time of 2-30 seconds (2X binning, medium/high gain).
# Luciferin 4-monooxygenase (Photinus pyralis), sequence (P08659 whole entry, looked up): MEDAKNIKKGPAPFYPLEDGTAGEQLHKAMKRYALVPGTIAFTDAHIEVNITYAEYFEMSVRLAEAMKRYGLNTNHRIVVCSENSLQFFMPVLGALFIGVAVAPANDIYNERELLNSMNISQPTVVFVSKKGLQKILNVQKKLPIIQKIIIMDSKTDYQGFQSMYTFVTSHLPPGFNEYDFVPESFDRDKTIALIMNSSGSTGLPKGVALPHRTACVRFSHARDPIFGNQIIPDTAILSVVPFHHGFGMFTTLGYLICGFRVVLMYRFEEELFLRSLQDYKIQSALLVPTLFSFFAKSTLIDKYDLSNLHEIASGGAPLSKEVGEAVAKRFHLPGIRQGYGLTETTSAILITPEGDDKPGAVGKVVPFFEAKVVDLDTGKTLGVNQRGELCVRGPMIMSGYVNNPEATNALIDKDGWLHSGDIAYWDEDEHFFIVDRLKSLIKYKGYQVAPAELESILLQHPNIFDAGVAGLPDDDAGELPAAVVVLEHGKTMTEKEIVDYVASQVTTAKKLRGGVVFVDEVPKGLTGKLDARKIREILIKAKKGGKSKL
row,Structure (SMILES),Potency
1,Oc1ccc(-c2nc3ccccc3s2)c(O)c1,16.3 µM (active)
2,O=C(Nc1ccccc1C(=O)O)c1cccc(NC(=O)c2ccc(Br)o2)c1,20.6 µM (active)
3,CCCC(=O)Nc1nc2ccc(OCC)cc2s1,29.1 µM (active)
4,COc1ccccc1C(=O)Nc1ccc(C(=O)O)cc1,inactive
5,COc1ccc(C(=O)Nc2cccc(C(=O)O)c2)cc1S(=O)(=O)N1CCCC1,inactive
6,CCOc1ccc2nc(NC(=O)c3cc([N+](=O)[O-])ccc3N3CCOCC3)sc2c1,inactive
7,O=C(Nc1ccccc1-c1nc2ccccc2s1)c1ccc(Br)o1,inactive
8,COc1ccc(-c2nc3ccccc3s2)cc1NC(=O)c1ccc(F)cc1,inactive
9,O=C(Nc1ccccc1C(=O)O)c1cccc(NC(=O)c2ccccc2Cl)c1,36.6 µM (active)
10,CC(C)Oc1ccc(C(=O)Nc2ccc(-c3nc4ccccc4s3)cc2)cc1,inactive
11,Cc1ccc(C(=O)Nc2cccc(C(=O)O)c2)cc1,4.11 µM (active)
12,Cc1ccc2sc(-c3ccc(N)cc3)nc2c1,0.517 µM (active)
13,COc1ccc(C(=O)Nc2ccccc2C(=O)Nc2ccccc2C(=O)O)cc1,1.63 µM (active)
14,O=C(Nc1ccccc1C(=O)O)c1cccc(S(=O)(=O)Nc2ccc(Br)cc2)c1,inactive
15,COc1ccc(C(=O)Nc2ccccc2-c2nc3ccccc3s2)c(OC)c1,inactive
16,COc1ccc(C(=O)Nc2nc3ccc(OC)cc3s2)cc1,5.17 µM (active)
17,O=C(O)c1ccc(NC(=O)c2cc(S(=O)(=O)N3CCCCC3)c(Cl)cc2Cl)cc1,inactive
18,Cc1c(C)c2ccc(OCC(=O)Nc3ccccn3)c(C)c2oc1=O,0.0919 µM (active)
19,Cc1ccc2sc(-c3ccc(NC(=O)c4cc(-n5cnnc5)ccc4Cl)cc3)nc2c1,18.3 µM (active)

row,Structure (SMILES),Potency
1,O=C(Nc1ccccc1C(=O)O)c1cc(S(=O)(=O)NCc2ccccc2)ccc1Cl,inactive
2,CC(C)c1ccc(-c2nc3ccccc3s2)cc1,0.183 µM (active)
3,Nc1ccc(-c2nc3ccc(N)cc3s2)cc1,1.83 µM (active)
4,CCCOc1cccc(C(=O)Nc2ccc(-c3nc4ccccc4s3)c(Cl)c2)c1,inactive
5,CCOc1ccc(C(=O)Nc2cccc(C(=O)O)c2)cc1Cl,6.51 µM (active)
6,O=C(COC(=O)c1ccccc1[N+](=O)[O-])c1ccc2c(c1)OCO2,0.0461 µM (active)
7,COc1ccc(-c2cccc(C(=O)Nc3cccc(C(=O)O)c3)c2)cc1,18.3 µM (active)
8,O=C(O)c1cccc(NC(=O)c2cccc(S(=O)(=O)Nc3cccc(F)c3)c2)c1,inactive
9,Cc1ccc(C(=O)Nc2cccc(C(=O)O)c2)cc1S(=O)(=O)N1CCCC1,4.61 µM (active)
10,COc1cc(OC)cc(C(=O)Nc2ccc(-c3nc4ccccc4s3)c(C)c2)c1,inactive
11,Cc1cccc(NS(=O)(=O)c2cccc(C(=O)Nc3cccc(C(=O)O)c3)c2)c1,inactive
12,O=C(O)c1cccc(NC(=O)c2ccc(Cl)c(S(=O)(=O)N3CCCCCC3)c2)c1,3.26 µM (active)
13,O=C(O)c1ccc(NC(=O)c2cccc(NC(=O)c3cccs3)c2)cc1,32.6 µM (active)
14,Cc1c(NC(=O)c2cc(-n3cnnc3)ccc2Cl)cccc1-c1nc2ccccc2s1,0.919 µM (active)
15,CC(C)(C)NC(=O)c1ccccc1-c1nc2ccccc2s1,inactive
16,COc1ccc2nc(NC(=O)c3ccc([N+](=O)[O-])o3)sc2c1,5.8 µM (active)
17,COc1ccc(C(=O)Nc2ccccc2C(=O)Nc2ccc(C(=O)O)cc2)cc1,8.19 µM (active)
18,Cc1ccc(S(=O)(=O)N2CCN(C(=O)c3ccccc3-c3nc4ccccc4s3)CC2)c(C)c1,inactive
19,O=C(Nc1ccccc1C(=O)O)c1ccc(Cl)c(S(=O)(=O)N2CCOCC2)c1,18.3 µM (active)
